Source: PubChem BioAssay
Hits are enriched below; roughly 4.8% of the tested compounds scored in any of these assays.
hcDAF12 agonist: activates DAF-12 receptor from parasite H. contortus; hit rate 1.4% among 370,000; AID 652067; HEK293 hcDAF-12 lit1-tk-luc reporter, luminescence; 0% DMSO, 100% Δ7-dafachronic acid; activation, % at 6.8 µM;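 active means activation above the mean of all tested compounds plus 3 SD, cut at about 5.5% in these data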;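 further: 100% = response to 3 µM Δ7-dafachronic acid high control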
ssDAF-12 act: S. stercoralis DAF-12 activation, primary screen. HEK293 ssDAF-12/GRIP1 lit1-tk-luc reporter, luminescence; % of 3 µM dafachronic acid response. activation, % at 6.8 µM. hit rate 1% among 370,000. AID 652126;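 active means activation above the mean over all tested compounds plus 3 SD, cut at about 0.9% in these data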;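 further: 0% = DMSO-only wells and 100% = 3 µM delta7-dafachronic acid wells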
hgDAF12 agonist: agonists of H. glycines DAF-12 nuclear receptor | HEK293 GAL4-hgDAF12 UAS-luciferase reporter, agonist luminescence; normalized to butyrate control | activation, % at 6.8 µM | hit rate 1.8% among 370,000 | AID 687014;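 active means activation above a cutoff set at the mean of all screened compounds plus 3 SD, cut at about 10% in these data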;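 further: 0% = DMSO wells and 100% = sodium butyrate wells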
DAX1 inh-1: inhibitors of DAX1 repression of SF-1 activated StAR promoter | inhibition, % at 6.8 µM | hit rate 1.1% among 370,000 | HEK293T StAR-luciferase reporter, SF-1/DAX-1 repression relief | AID 652010;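 active means inhibition above the mean over all tested compounds plus 3 SD, cut at about 3.6% in these data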;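 further: 0% = DAX-1 cells with DMSO and 100% = cells lacking DAX-1 with DMSO; higher inhibition means more luminescence from relief of DAX-1 repression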
NR1D1 modulator: Rev-erb alpha (human) modulation | activity, % at 10 µM | P20393 | Rev-erbα–FITC-DNA binding, fluorescence polarization, 90 min | hit rate 0.79% among 370,000;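 active means activity above about 14%, limit read from the data; passing the limit was not always enough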;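 further: 0% = DMSO wells with 35 nM protein and 100% = DMSO wells with 750 nM protein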
DAX1 inh-2: inhibits human nuclear receptor DAX1. P51843. HEK293 Gal4-DAX1 luciferase reporter, luminescence. inhibition, % at 6.75 µM. hit rate 0.99% among 340,000. AID 504766;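 active means inhibition above the mean over all tested compounds plus 3 SD, cut at about 4.2% in these data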;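 further: 0% = DAX1-transfected cells with DMSO and 100% = empty-vector control cells with DMSO; inhibition shows as a rise in luminescence from relieved DAX1 repression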
* hit, by the source's call.

Screening C[N+]1=C(N)NC2=C3CCCCC3ONC2C1 (configuration not stated) returned hcDAF12 agonist -1.0, ssDAF-12 act -1.7, hgDAF12 agonist 3.1 and NR1D1 modulator -4.2.
O=C(CF)NC(NC(=S)Nc1ccccc1O)C(Cl)(Cl)Cl (configuration not stated) was read as hcDAF12 agonist 2.9, ssDAF-12 act -1.0, hgDAF12 agonist -1.4, DAX1 inh-1 -1.1, NR1D1 modulator 2.5 and DAX1 inh-2 4.9*.
For O=C1NC(=O)C(=Cc2cccc(OCCOc3ccccc3)c2)C(=O)N1 the results were hcDAF12 agonist 5.5, ssDAF-12 act -0.3, hgDAF12 agonist 11.4*, DAX1 inh-1 1.1, NR1D1 modulator -5.8 and DAX1 inh-2 -0.2.
Screening CCC(C)N1C(=O)/C(=C\c2ccc(N3CCCCCC3)cc2)C(=O)NC1=S (configuration not stated) returned hcDAF12 agonist -0.1, ssDAF-12 act 5.5*, hgDAF12 agonist 0.7, DAX1 inh-1 -2.2, NR1D1 modulator -0.5 and DAX1 inh-2 -1.4.
For Oc1ccc2ccccc2c1CN1CC=C(c2ccccc2)CC1 the results were hcDAF12 agonist 0.5, ssDAF-12 act -0.7, hgDAF12 agonist 0.5, DAX1 inh-1 1.0, NR1D1 modulator -1.5 and DAX1 inh-2 5.2*.
`CCCCn1c(=O)c(C(=O)Nc2ccccc2S(N)(=O)=O)c(O)c2ccccc21` gave hcDAF12 agonist 1.3, ssDAF-12 act -0.1, hgDAF12 agonist 0.9, DAX1 inh-1 1.4, NR1D1 modulator 3.2 and DAX1 inh-2 1.5.
COP(=O)(OC)C(C)NC(=O)OCc1ccccc1 (configuration not stated) was read as hcDAF12 agonist 1.2, ssDAF-12 act -1.6, hgDAF12 agonist 3.9 and NR1D1 modulator 5.2.
O=C(c1ccc(F)cc1Cl)N1CCC2(CC1)OCCO2 was read as hcDAF12 agonist -1.4, ssDAF-12 act -1.4, hgDAF12 agonist 0.4, DAX1 inh-1 0.4, NR1D1 modulator -1.8 and DAX1 inh-2 -0.2.
Screening CCN1C[C@@]2(COC)C3[C@@H](OC)[C@H]4[C@@H]1[C@]3(C(OC)C[C@H]2O)C1C[C@@]2(O)[C@H](OC(=O)c3ccccc3)C1[C@]4(OC(C)=O)[C@@H](O)[C@@H]2OC (some centres not stated) returned NR1D1 modulator -5.7.
COc1cc2c(c(OC)c1OC)-c1ccc(O)c(=O)cc1C(NC(C)=O)CC2 (configuration not stated) was read as hcDAF12 agonist 1.4, ssDAF-12 act -0.4, hgDAF12 agonist -4.8, DAX1 inh-1 0.9, NR1D1 modulator -4.1 and DAX1 inh-2 6.4*.
For COc1cc2oc(=O)c(CC(=O)N3C[C@H]4C[C@@H](C3)c3cccc(=O)n3C4)c(C)c2cc1Cl the results were hcDAF12 agonist -1.1, ssDAF-12 act -0.8, hgDAF12 agonist 6.0, DAX1 inh-1 1.1, NR1D1 modulator -4.7 and DAX1 inh-2 4.8*.
C[C@H]1CC[C@@H]2[C@@H](C)[C@H]3[C@H](C[C@H]4[C@@H]5CC=C6C[C@@H](O[C@@H]7O[C@H](CO)[C@H](O)[C@H](O[C@@H]8O[C@H](CO)[C@@H](O)[C@H](O)[C@H]8O)[C@H]7O[C@@H]7O[C@@H](C)[C@H](O)[C@@H](O)[C@H]7O)CC[C@]6(C)[C@H]5CC[C@]34C)N2C1 was read as hcDAF12 agonist -2.0, ssDAF-12 act -1.4, hgDAF12 agonist -7.4, DAX1 inh-1 -1.6, NR1D1 modulator -3.8 and DAX1 inh-2 4.3*.
Screening Cc1cc(C)cc(NC(=O)CCNC(=O)N2C[C@H]3C[C@@H](C2)c2cccc(=O)n2C3)c1 returned hcDAF12 agonist -1.7, ssDAF-12 act -1.7, hgDAF12 agonist -3.1, DAX1 inh-1 0.2, NR1D1 modulator 6.7 and DAX1 inh-2 4.3*.
`O=C1NC(=O)C(=Cc2cc(Cl)ccc2OCc2ccc(C(=O)O)cc2)C(=O)N1` gave hcDAF12 agonist -0.8, ssDAF-12 act -1.5, hgDAF12 agonist -0.8, DAX1 inh-1 0.4, NR1D1 modulator -5.0 and DAX1 inh-2 5.5*.
`C[C@@H]1O[C@@H](O[C@H]2C[C@@H](O)[C@]3(CO)C4C(CC[C@]3(O)C2)[C@@]2(O)CC[C@H](C3=CC(=O)OC3)[C@@]2(C)C[C@H]4O)[C@H](O)[C@H](O)[C@H]1O` (some centres not stated) gave NR1D1 modulator 1.6.
